Data on ten compounds can be found in PubChem BioAssay (NCI).

This is part of a sample that, as a whole, favours compounds with a hit. Of some 79,000 tested, about 15% had one in any assay. A number with no mark means an inactive call. The source made the active and inactive calls. Rule as the data show it: active = growth inhibition above about 70%; inactive = the rest.

Assay [1] can be described thus: NCI Yeast Anticancer Drug Screen. Data for the rad50 strain (AID 155).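 Also: 0% = growth of vehicle-only cultures of the same strain.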 The note with it: S. cerevisiae rad50 strain growth inhibition, active compounds read high. In a few lines: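 Cells are treated with compound, grown, and their growth is then scored against vehicle-only cultures of the same repair-deficient yeast strain.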
Assay [2] can be described thus: NCI Yeast Anticancer Drug Screen. Data for the mec2-1 strain (AID 157). Particulars: S. cerevisiae mec2-1 strain, active compounds read high. The essentials:
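Compounds were applied to mec2-1 yeast cells. Their growth was then compared with that of vehicle-treated cultures to give growth inhibition.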

Assay [3] is described as follows: NCI Yeast Anticancer Drug Screen. Data for the sgs1 mgt1 strain (AID 161).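 Also: 0% = growth of cultures given vehicle only.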 The note with it: S. cerevisiae sgs1 mgt1 strain, active compounds read high. The essentials: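 Growth of a repair-deficient yeast mutant was monitored after compound treatment and expressed as inhibition relative to vehicle-treated cultures.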
Assay [4] in a line: NCI Yeast Anticancer Drug Screen. Data for the cln2 rad14 strain (AID 165).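 Also: 0% = growth equal to vehicle treated cultures.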 The note with it: S. cerevisiae cln2 rad14 strain, active compounds read high. The essentials:
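Strain: cln2 rad14 yeast, altered in cell cycle control and DNA damage repair. Read-out: growth inhibition vs vehicle.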

A short description of assay [5]: NCI Yeast Anticancer Drug Screen. Data for the bub3 strain (AID 167). Particulars: S. cerevisiae bub3 mutant strain, active compounds read high. The essentials: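 Part of a panel of yeast mutants defective in DNA damage repair or cell cycle regulation. Each strain is grown with compound, and inhibition is calculated relative to solvent-treated cultures.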
The nature of assay [6]: NCI Yeast Anticancer Drug Screen. Data for the mlh1 rad18 strain (AID 175). Particulars: S. cerevisiae mlh1 rad18 strain growth inhibition, active compounds read high. The essentials:
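A repair-deficient yeast strain is exposed to test compound, and growth is scored relative to vehicle-treated controls.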

The mark [7] stands for this setting: at 5.0 µM (retest, dose inferred, filed as 0.5).
Where [8] appears, read: at 50.0 µM (retest, dose inferred, filed as 5.0).

With `Nc1ccccc1-c1nc2c(ccc3ccccc32)[nH]1`, the growth inhibition in assay [1] (setting [7]) was -1%; in assay [1] (setting [8]) it was 10%; in assay [1] (at 50.0 µM) it was 79.7% (active); in assay [2] (setting [7]), -17%; in assay [2] (setting [8]), -10%; in assay [2] (at 50.0 µM) it was 4.6%. For the same compound, the growth inhibition in assay [3] (setting [7]) is -16%; in assay [3] (setting [8]), -5%; in assay [3] (at 50.0 µM) it was 88.8% (active); in assay [4] (setting [7]), 8%; in assay [4] (setting [8]) it was -10%; in assay [4] (at 50.0 µM), 24.6%. Further, the growth inhibition in assay [5] (setting [7]) was -3%; in assay [5] (setting [8]), 2%; in assay [5] (at 50.0 µM), 62.3%; in assay [6] (setting [7]), 0%; in assay [6] (setting [8]) it was -18%; in assay [6] (at 50.0 µM), 80.5% (active).
On to `N#CC(CC(Br)CBr)(c1ccccc1)c1ccccc1` (stereo not given), for which the growth inhibition was 8% in assay [1] (setting [7]); 11% in assay [1] (setting [8]); 45.9% in assay [1] (at 50.0 µM); 8% in assay [2] (setting [7]); 24% in assay [2] (setting [8]); 40.1% in assay [2] (at 50.0 µM). The growth inhibition in assay [3] (setting [7]) was 11%; in assay [3] (setting [8]) it was 29%; in assay [3] (at 50.0 µM), 56%; in assay [4] (setting [7]) it was 10%; in assay [4] (setting [8]), -2%; in assay [4] (at 50.0 µM), 36.2%. For the same compound, the growth inhibition was 9% in assay [5] (setting [7]); 11% in assay [5] (setting [8]); 33.3% in assay [5] (at 50.0 µM); 16% in assay [6] (setting [7]); 51% in assay [6] (setting [8]); 75.5% (active) in assay [6] (at 50.0 µM).
As for `O=C1c2ccccc2C(=O)c2c1ccc(C(=O)O)c2-c1ccc2ccccc2c1`, the growth inhibition in assay [1] (setting [7]) was 5%; in assay [1] (setting [8]), 97% (active); in assay [1] (at 50.0 µM) it was 97.3% (active); in assay [2] (setting [7]), 26%; in assay [2] (setting [8]), 98% (active); in assay [2] (at 50.0 µM), 97.8% (active). In addition, the growth inhibition is 11% in assay [3] (setting [7]); 98% (active) in assay [3] (setting [8]); 97.5% (active) in assay [3] (at 50.0 µM); 13% in assay [4] (setting [7]); 96% (active) in assay [4] (setting [8]); 97.3% (active) in assay [4] (at 50.0 µM). In addition, the growth inhibition is -3% in assay [5] (setting [7]); 98% (active) in assay [5] (setting [8]); 96.2% (active) in assay [5] (at 50.0 µM); 8% in assay [6] (setting [7]); 98% (active) in assay [6] (setting [8]); 97.2% (active) in assay [6] (at 50.0 µM).
Consider `O=C(O)CSC(=S)N1CCCC1`, for which the growth inhibition in assay [1] (setting [7]) was -4%; in assay [1] (setting [8]), 5%; in assay [1] (at 50.0 µM), 46%; in assay [2] (setting [7]), 2%; in assay [2] (setting [8]), 3%; in assay [2] (at 50.0 µM), -5.3%. Besides, the growth inhibition in assay [3] (setting [7]) is -4%; in assay [3] (setting [8]), 4%; in assay [3] (at 50.0 µM), -14.5%; in assay [4] (setting [7]), 2%; in assay [4] (setting [8]), 2%; in assay [4] (at 50.0 µM), -40.7%. Also, the growth inhibition in assay [5] (setting [7]) is 2%; in assay [5] (setting [8]) it was -3%; in assay [5] (at 50.0 µM) it was -5.6%; in assay [6] (setting [7]), -4%; in assay [6] (setting [8]), 8%; in assay [6] (at 50.0 µM) it was -15.8%.
Take `Cc1ccc(-[n+]2cc([O-])on2)cc1`: the growth inhibition in assay [1] (setting [7]) is -11%; in assay [1] (setting [8]) it was 15%; in assay [1] (at 50.0 µM), 27.4%; in assay [2] (setting [7]), -10%; in assay [2] (setting [8]), -8%; in assay [2] (at 50.0 µM), 28.9%. The growth inhibition in assay [3] (setting [7]) was -6%; in assay [3] (setting [8]) it was 0%; in assay [3] (at 50.0 µM), -5.5%; in assay [4] (setting [7]) it was -3%; in assay [4] (setting [8]), -3%; in assay [4] (at 50.0 µM), 64.2%. Moreover, the growth inhibition is 10% in assay [5] (setting [7]); 2% in assay [5] (setting [8]); 15.6% in assay [5] (at 50.0 µM); -7% in assay [6] (setting [7]); 22% in assay [6] (setting [8]); 28.4% in assay [6] (at 50.0 µM).
As for `CC1CCC2(C)C(CC=C(C=O)C2(O)C=O)C12CO2` (stereo not given), the growth inhibition in assay [1] (setting [7]) is 99% (active); in assay [1] (setting [8]), 99% (active); in assay [1] (at 50.0 µM), 93.4% (active); in assay [2] (setting [7]) it was 99% (active); in assay [2] (setting [8]) it was 99% (active); in assay [2] (at 50.0 µM), 95.3% (active). Also, the growth inhibition was 99% (active) in assay [3] (setting [7]); 99% (active) in assay [3] (setting [8]); 94.5% (active) in assay [3] (at 50.0 µM); 99% (active) in assay [4] (setting [7]); 99% (active) in assay [4] (setting [8]); 92.9% (active) in assay [4] (at 50.0 µM). Besides, the growth inhibition in assay [5] (setting [7]) is 99% (active); in assay [5] (setting [8]), 54%; in assay [5] (at 50.0 µM), 93.8% (active); in assay [6] (setting [7]), 99% (active); in assay [6] (setting [8]), 99% (active); in assay [6] (at 50.0 µM) it was 93.5% (active).
As to `O=C1OC2(CCN(Cc3ccccc3)CC2)C(=O)N1c1cccc(Cl)c1`, the growth inhibition in assay [1] (setting [7]) is -1%; in assay [1] (setting [8]), 35%; in assay [1] (at 50.0 µM), 79.5% (active); in assay [2] (setting [7]), -8%; in assay [2] (setting [8]), 22%; in assay [2] (at 50.0 µM), 18.5%. Besides, the growth inhibition was 28% in assay [3] (setting [7]); 58% in assay [3] (setting [8]); 76.5% (active) in assay [3] (at 50.0 µM); 60% in assay [4] (setting [7]); 52% in assay [4] (setting [8]); 40.8% in assay [4] (at 50.0 µM). In addition, the growth inhibition in assay [5] (setting [7]) is 14%; in assay [5] (setting [8]), 81% (active); in assay [5] (at 50.0 µM), 52.8%; in assay [6] (setting [7]), 3%; in assay [6] (setting [8]) it was 37%; in assay [6] (at 50.0 µM), 62.5%.
On to `O=C(O)/C=C/C(=O)c1ccccc1`, for which the growth inhibition in assay [1] (setting [7]) is 7%; in assay [1] (setting [8]) it was 76% (active); in assay [1] (at 50.0 µM) it was 15.1%; in assay [2] (setting [7]), 5%; in assay [2] (setting [8]), 72% (active); in assay [2] (at 50.0 µM), 57.5%. Besides, the growth inhibition in assay [3] (setting [7]) is 3%; in assay [3] (setting [8]), 66%; in assay [3] (at 50.0 µM), 46.3%; in assay [4] (setting [7]) it was -3%; in assay [4] (setting [8]) it was 13%; in assay [4] (at 50.0 µM) it was 3.6%. Also, the growth inhibition in assay [5] (setting [7]) is -6%; in assay [5] (setting [8]) it was 71% (active); in assay [5] (at 50.0 µM), 67.2%; in assay [6] (setting [7]), 6%; in assay [6] (setting [8]), 80% (active); in assay [6] (at 50.0 µM) it was 72% (active).
Consider `CCc1cccc(C)c1NC(=O)C1=C(C)NC(C)=C(C(=O)Nc2c(C)cccc2CC)C1c1ccc2c(c1)OCO2`, for which the growth inhibition in assay [1] (setting [7]) is 32%; in assay [1] (setting [8]) it was 32%; in assay [1] (at 50.0 µM) it was 91.2% (active); in assay [2] (setting [7]), 27%; in assay [2] (setting [8]), 27%; in assay [2] (at 50.0 µM), 89.3% (active). Also, the growth inhibition in assay [3] (setting [7]) is 33%; in assay [3] (setting [8]) it was 33%; in assay [3] (at 50.0 µM), 89.6% (active); in assay [4] (setting [7]) it was 20%; in assay [4] (setting [8]), 20%; in assay [4] (at 50.0 µM) it was 84.2% (active). The growth inhibition in assay [5] (setting [7]) was 26%; in assay [5] (setting [8]) it was 26%; in assay [5] (at 50.0 µM), 90% (active); in assay [6] (setting [7]) it was 37%; in assay [6] (setting [8]) it was 37%; in assay [6] (at 50.0 µM), 87.2% (active).
On to `N#C/C=C/C=C/C#N`, for which the growth inhibition in assay [1] (setting [7]) was 1%; in assay [1] (setting [8]), 2%; in assay [1] (at 50.0 µM) it was 24.4%; in assay [2] (setting [7]), 5%; in assay [2] (setting [8]), 2%; in assay [2] (at 50.0 µM) it was 79.8% (active). Also, the growth inhibition in assay [3] (setting [7]) is 2%; in assay [3] (setting [8]), 3%; in assay [3] (at 50.0 µM), 6.95%; in assay [4] (setting [7]), -1%; in assay [4] (setting [8]), -3%; in assay [4] (at 50.0 µM), 78.4% (active). In addition, the growth inhibition in assay [5] (setting [7]) was -2%; in assay [5] (setting [8]) it was -5%; in assay [5] (at 50.0 µM), 99.5% (active); in assay [6] (setting [7]), -4%; in assay [6] (setting [8]), -1%; in assay [6] (at 50.0 µM) it was 56.3%.
